The panel holds about 79,000 compounds, 15% with a hit somewhere; the sample as a whole holds those more often. Values without a mark were called inactive. Calls of active or inactive are those of the source. Rule as the data show it: active = growth inhibition above about 70%; inactive = the rest.
How the values were obtained:
[1] = NCI Yeast Anticancer Drug Screen. Data for the rad50 strain (AID 155);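 also: 0% = growth of vehicle-only cultures of the same strain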; details: S. cerevisiae rad50 strain growth inhibition; at 50.0 µM; hits give high values
Summary of the method: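 A DNA repair-deficient yeast mutant serves as the test organism; compound-induced growth inhibition is calculated against vehicle-treated cells.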

[2] = NCI Yeast Anticancer Drug Screen. Data for the mec2-1 strain (AID 157); details: S. cerevisiae mec2-1 strain, at 50.0 µM, hits give high values
Summary of the method: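 Readout is yeast growth inhibition, normalised to vehicle-treated controls, in the mec2-1 strain exposed to compound.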

[3] = NCI Yeast Anticancer Drug Screen. Data for the sgs1 mgt1 strain (AID 161);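 also: 0% = growth of cultures given vehicle only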; details: S. cerevisiae sgs1 mgt1 strain, at 50.0 µM, hits give high values
Summary of the method: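 Compounds are added to genetically altered yeast, and growth is compared with cultures given vehicle alone to give percent inhibition.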

[4] = NCI Yeast Anticancer Drug Screen. Data for the cln2 rad14 strain (AID 165);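 also: 0% = growth equal to vehicle treated cultures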; details: S. cerevisiae cln2 rad14 strain, at 50.0 µM, hits give high values
Summary of the method: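 Relative to vehicle controls, growth inhibition of compound-treated cln2 rad14 yeast was recorded.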

[5] = NCI Yeast Anticancer Drug Screen. Data for the bub3 strain (AID 167); details: S. cerevisiae bub3 mutant strain, at 50.0 µM, hits give high values
Summary of the method: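 Inhibition values come from growth of compound-treated mutant yeast normalised to vehicle-treated controls.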

[6] = NCI Yeast Anticancer Drug Screen. Data for the mlh1 rad18 strain (AID 175); details: S. cerevisiae mlh1 rad18 strain growth inhibition; at 50.0 µM; hits give high values
Summary of the method: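 Test agents were incubated with a yeast strain of defined genotype (DNA damage repair defect). Inhibition of growth was derived by comparison with vehicle-exposed cultures.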

Row | Structure (SMILES) | growth inhibition [1] | growth inhibition [2] | growth inhibition [3] | growth inhibition [4] | growth inhibition [5] | growth inhibition [6]
1 | O=[N+]([O-])c1cccc(C2=NOC3CCCC23)c1 (stereo not given) | 17.6% | -7.6% | 15.2% | 13.8% | -8.3% | 16.9%
2 | [N-]=[N+]=C1C(=O)NC(=O)N2C3OC(CO[C@@H]12)C(O)C3O (stereo not given in full) | -24.2% | -1.65% | -16.2% | 32.2% | -8.2% | -39%
3 | N#C/C(=C1\N=C(c2ccccc2O)Oc2ccccc21)c1ccc([N+](=O)[O-])cc1 | 6.85% | -11.9% | 13.1% | -0.7% | 4.35% | -13.6%
4 | COc1cc(C(=O)O)ccc1OC(C)=O | 7.4% | -20.1% | -2.15% | 2.15% | -6.6% | 1.35%
5 | Cc1cccc2nc(-c3ccccn3)n(CCc3ccncc3)c12 | 98.8% (active) | 99.2% (active) | 99.2% (active) | 98.1% (active) | 98.8% (active) | 98.7% (active)
6 | CC(=O)OCC1OC(n2cc(I)c(=O)[nH]c2=O)C(OC(C)=O)C(OC(C)=O)C1OC(C)=O (stereo not given) | -29.9% | -22.1% | -12.2% | -27.4% | -29.5% | -13.2%
7 | O=C(Nc1cc(-c2ccccc2)nn1-c1ccccc1)c1ccc(Cl)cc1 | -16.4% | -19.9% | -17.8% | 15.2% | -29.1% | -9.65%
8 | CC(=Nc1cccc(C(F)(F)F)c1)c1c(O)cc(C)oc1=O | 9.25% | 14.8% | 24.9% | 11.7% | 28.2% | 35.1%
9 | CC(C)=CCC\C(C)=C/C=C/C(C)=C\C=C\C(C)=C/C=C/C=C(C)\C=C\C=C(C)/C=C/C=C(/C)CCC=C(C)C | 7.15% | -30.8% | -29% | 30.9% | -30.6% | 20.2%
10 | O=C(Cc1ccccc1)NC(CSCc1ccccc1)C(=O)O (stereo not given) | 9.85% | 19.2% | -15% | -39.1% | 10.8% | 40.2%
11 | CCOc1ccc2c(c1)C(C)(C)CCC2(C)C | 3.55% | -7.75% | -5.9% | -38.5% | 1.4% | 6.05%
12 | CC(C)(C)C1CCC(C2CC(C(C)(C)C)CCC2=O)CC1 (stereo not given) | 2.75% | -8% | 1.65% | 5.15% | 5.7% | 27.8%
13 | C=C(C)C(=O)OCCCCC | 8.7% | 5.15% | 4.45% | 6.65% | -3.55% | 2.95%
14 | CNc1c(F)cc(C(=O)O)cc1F | -8.35% | 4.5% | -0.25% | -16.4% | -32.6% | 2.15%
15 | O=c1[nH]c2nc3ccccc3c(=O)n2/c1=C/c1ccc(O)cc1 | 9.6% | 2.3% | -12% | 8.95% | 7.3% | -19.8%
16 | O=C(O)c1cc(=O)c2ccccc2[nH]1 | 4.45% | 8.4% | 1.35% | 6.5% | 8.2% | 17.9%
17 | Cc1cc2c(=O)cc(-c3ccncc3)oc2c(C(N)=O)c1C | 14.8% | 4.2% | -12% | -1% | 17.6% | 22.5%
18 | CCc1cccc(C)c1NC(=O)C1=C(C)NC(C)=C(C(=O)Nc2c(C)cccc2CC)C1c1ccc([N+](=O)[O-])cc1 | 40.8% | 34.2% | 42.2% | 18.4% | 36.9% | 46.7%
19 | CCOC(=O)c1cc2sc(NC(=O)c3ccco3)nc2o1 | 10.8% | 12.2% | 48.8% | 4.3% | 6.6% | 27.6%
20 | C/C(=N\NC(N)=O)c1ccc(Cl)c(-n2cccc2)c1 | 12.3% | 3.65% | 32.7% | 14.3% | 32.1% | 31.2%

Row | Structure (SMILES) | growth inhibition [1] | growth inhibition [2] | growth inhibition [3] | growth inhibition [4] | growth inhibition [5] | growth inhibition [6]
21 | CCN(CC)CCCNc1c2ccccc2nc2ccccc12 | 13.7% | 22.8% | 9.2% | 51.6% | -8.1% | 7%
22 | COC(=O)c1c(C)oc(C)c1-c1ccc(OCc2ccccc2)c(OC)c1 | 8.7% | -12.8% | -35.8% | 7.6% | 1.25% | 2.7%
23 | Cc1ncc(CO)c(Cc2ccc(N(C)C)cc2)c1O | 3.15% | -2.25% | -5.9% | -2.25% | -58.8% | 1.8%
24 | CCSC(COC(C)=O)(SCC)C(OC(C)=O)C(OC(C)=O)C(COC(C)=O)OC(C)=O (stereo not given) | 10.9% | 6.55% | -9% | -6.3% | -2.6% | 14.4%
25 | CCCCS(=O)(=O)Cc1ccccc1 | 1.75% | -0.55% | -1.25% | -14.1% | 0.3% | -17.4%
26 | COC(=O)c1ccc(-c2nc(C#N)c(N)o2)cc1 | 5.9% | 19.1% | -11.1% | -1.45% | -14.8% | -43%
27 | CC(C)(C)OC(=O)NC1CCCCC1NC(=O)C(=O)NC1CCCCC1NC(=O)OC(C)(C)C (stereo not given) | -17.1% | -18.7% | -14.8% | 4.2% | -10.8% | -30.3%
28 | Cc1cc(C)n(-c2ccncc2[N+](=O)[O-])n1 | 7.55% | 17.9% | -2.45% | -13.8% | 9.05% | 0.2%
29 | O=C(Nc1ccc(F)cc1)Nc1ccc(I)cc1 | 13.2% | 1.15% | 5.6% | 15.4% | 17.2% | 8.95%
30 | C=CCc1cccc(C2N(Cc3ccc(OC)cc3OC)CCCN2Cc2ccc(OC)cc2OC)c1O | 26.6% | 7% | -0.75% | 16.6% | -2.05% | 17.8%
31 | C[C@@]12CCC3C1C=C1C(=O)c4cc(O)ccc4C(=O)[C@]1(O2)[C@@]3(C)C=O | -10.7% | 2% | 78.8% (active) | 51.1% | 76.3% (active) | 89.7% (active)
32 | COc1ccc(/C(=N\N=C(N)N)C(c2ccc(OC)cc2)C2OC(=O)c3ccccc32)cc1 (stereo not given) | -12.2% | -4.85% | -4.65% | -64.8% | 16% | -18.7%
33 | C1CCSCCCCSCCCCSCCCCSC1 | 20.4% | 18% | 23.4% | 6.5% | 16.9% | 35.8%
34 | Cc1cc2nn(C3CCCCO3)nc2cc1C (stereo not given) | 1.75% | -20.4% | -21.6% | -25.4% | 8.05% | -46.8%
35 | COP(=O)(OC)/C(=C\c1cn(C(c2ccccc2)(c2ccccc2)c2ccccc2)cn1)NC(C)=O | -9.65% | -32% | -11.4% | -22.1% | -19.1% | -10.2%
36 | CSCCC(NC(=O)OC(C)(C)C)C(=O)NCCNc1ccc(NCCNC(=O)C(CCSC)NC(=O)OC(C)(C)C)c2c1C(=O)c1ccccc1C2=O (stereo not given) | 19.4% | 7.9% | -24.2% | 3.85% | -9.5% | -43.3%
37 | CC(C)=CCC/C(C)=C/c1cc(C(=O)O)c2c(ccc3ccccc32)n1 | 9.6% | 10.5% | 6.7% | 11.3% | 25.1% | 14.3%
38 | CCCP1(=O)C=C(C)C(=C(Cl)Cl)C(C)=C1 (stereo not given) | 6.9% | -19.2% | -7.55% | 13.6% | -10.4% | 6.4%
39 | CCOc1ccc(C(C)(CC)c2cc3c(cc2OC)OCO3)cc1 (stereo not given) | -18.9% | -14.3% | -23.3% | 3.55% | -20.1% | 3.85%
40 | CCOc1ccc(C(C)c2cc3c(cc2OC)OCO3)cc1 (stereo not given) | 20.7% | 2.3% | 20.8% | -1.55% | 27.5% | 11.8%
